# Assay outcomes (PubChem BioAssay)
# CCT modulator – changes cytosolic chaperonin activity | purified chaperonin ATPase assay, HTRF ADP detection, 30 min | activity change, % (concentration not given with the values), hits read low | hit rate 0.3% among 360,000 | AID 651819; in the data active = activity change below about -30%
#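 We incubate TRiC, 40 or 20 nM final, with library compounds at 76 uM and 10 uM ATP for 30 min at 37 °C. ADP formed is detected with Transcreener HTRF reagents after 30 min at room temperature.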
# G9a inh – blocks human histone lysine methyltransferase G9a | G9a H3K9 monomethylation, AlphaScreen, 2 h | Potency, µM (top dose mostly 102 µM), without a hit: at the highest dose activity, negative = inhibition, hits mostly inhibitors | hit rate 8.8% among 350,000 | AID 504332; note: potency is the fitted concentration of half-maximal effect; nearly all actives have a fitted effect of over 75% in size
# Target sequence (Q96KQ7 913-1193 limits assumed): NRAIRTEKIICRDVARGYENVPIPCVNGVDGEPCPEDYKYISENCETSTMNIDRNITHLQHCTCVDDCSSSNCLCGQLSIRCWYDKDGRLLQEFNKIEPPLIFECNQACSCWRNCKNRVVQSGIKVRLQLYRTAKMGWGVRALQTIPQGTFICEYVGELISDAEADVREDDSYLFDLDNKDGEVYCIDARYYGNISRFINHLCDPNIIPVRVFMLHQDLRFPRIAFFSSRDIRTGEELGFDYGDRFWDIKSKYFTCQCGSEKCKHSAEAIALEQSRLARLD
#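 Chemiluminescent proximity detection of H3K9 monomethylation, read after 10 min bead incubation in the dark. Reaction: 20 nM G9a, 500 nM biotin-H3K9 peptide, 20 uM SAM cofactor, 2 h, room temperature, following 15 min enzyme-compound preincubation.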
# Mm-Cpn inhibitor – inhibitors of Methanococcus maripaludis chaperonin TRiC (MmCpn); hit rate 0.031% among 330,000; purified Mm-Cpn ATPase, ADP Transcreener TR-FRET; Potency, µM (titrated, usually from 76.9 µM), for inactives: at the top dose activity, negative = inhibition, hits mostly inhibitors; note: potency is the fitted concentration of half-maximal effect; nearly all actives have a fitted effect of over 80% in size
#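 ATPase read-out: TR-FRET ADP immunoassay (anti-ADP Eu cryptate vs ADP-d2), ex 320 nm, em 590/665 nm; signal drops as ADP forms. Enzyme 25 nM, ATP 10 uM, 30 min at 37°C after 10 min compound preincubation.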
# Sfp PPTase inh – Sfp phosphopantetheinyl transferase inhibition; Biochemical Sfp PPTase activity, qHTS; Potency, µM, inactives show largest response in the series, negative = inhibition, usual class: inhibitors; hit rate 3.5% among 310,000;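 note: the enzyme is Sfp with the accession as filed and its product quenches rhodamine fluorescence; potency is the fitted concentration of half-maximal effect; 0% = enzyme reaction without inhibitor and -100% = no enzyme wells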
#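 Fluorescence-quenching assay: 15 nM Sfp-PPTase preincubated 15 min at room temperature with compound, then 5 uM rhodamine-CoA and 12.5 uM BHQ-2-labelled YbbR peptide added. Fluorescence (ex 525/em 598 nm) read at start and after 30 min; difference gives rate.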
# VDR inhibitor – blocks the human vitamin D receptor | VDR-SRC2-3 peptide fluorescence polarization, 2 h | hit rate 0.93% among 400,000 | P11473 | Potency, µM, inactives show max response, negative = inhibition, hits mostly inhibitors | AID 504847; note: potency is the fitted concentration of half-maximal effect
# Target sequence (P11473 whole entry, looked up): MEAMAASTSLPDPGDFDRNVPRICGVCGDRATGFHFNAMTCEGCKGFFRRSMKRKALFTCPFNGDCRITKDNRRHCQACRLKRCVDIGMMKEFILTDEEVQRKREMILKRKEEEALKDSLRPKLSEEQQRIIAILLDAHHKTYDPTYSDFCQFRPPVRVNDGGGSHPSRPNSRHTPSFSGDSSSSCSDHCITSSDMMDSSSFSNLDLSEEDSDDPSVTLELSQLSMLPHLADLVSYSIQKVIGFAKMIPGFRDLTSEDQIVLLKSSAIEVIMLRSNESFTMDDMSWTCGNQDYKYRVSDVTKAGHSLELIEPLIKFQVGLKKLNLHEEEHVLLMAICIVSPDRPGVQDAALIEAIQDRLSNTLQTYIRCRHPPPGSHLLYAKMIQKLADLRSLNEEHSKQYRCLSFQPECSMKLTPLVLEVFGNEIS
#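 Fluorescence polarization assay of small-molecule disruption of VDR binding to coregulator peptide SRC2-3. Compounds and controls pin-transferred, then read after 2 h incubation at ambient room temperature.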
# PLK1 PBD block – PLK1 (human) polo-box domain binding inhibition. Plk1 PBD binding of FITC phosphopeptide, fluorescence polarization. Potency, µM, for inactives: max response, negative = inhibition, usual class: inhibitors. hit rate 2.8% among 360,000; note: potency is the fitted concentration of half-maximal effect; series mostly up to about 57 µM; nearly all actives have a fitted effect of over 65% in size
# Starred values were filed as active, the others as inactive; u = inconclusive; x = no result given; ! = repeats disagree; [ ] = another dose, or the depositor's remark. This is a sample that favours compounds with a hit; in the whole collection about 10% have one here. Unless noted, calls come from the whole dose curve; as a rule, active = well fitted curve in the direction sought with a large enough effect; inconclusive = small, poorly fitted or top-dose-only effect, or another doubt; inactive = no such curve, though single readings can be large; an effect the other way counts as inactive or inconclusive. Unless noted, % is set by controls: 0 for no effect and ±100 for the full control effect.
SMILES,CCT modulator,G9a inh,Mm-Cpn inhibitor,Sfp PPTase inh,VDR inhibitor,PLK1 PBD block
COc1cccc(C2C(C#N)=C(N)Oc3cc(C)n(Cc4ccco4)c(=O)c32)c1 (configuration not stated),-14,50µM*,-1%,7.9µM*,-16%,-3%
CC(=O)OCC1=C(C(=O)OC(C)(C)C)N2C(=O)[C@@H](NC(=O)Cc3ccccc3)[C@H]2SC1,1,x,x,x,u,17µM*
N#CC1=C(N)OC2=C(C(=O)CCC2)C12CCC1(CC2)OCCO1,-9,79µM*,-7%,2%,-10%,-10%
COc1ccc(Nc2cccccc2=O)cc1,-1,u,-1%,12%,-1%,1%
O=C(/C=C/c1ccc(Cl)cc1Cl)Nc1cccc(S(=O)(=O)NC2=NCCC2)c1,-14,-2%,-7%,13%,u,17µM*
O=C(CCC(=O)Nc1ccc(F)cc1)N/N=C/c1ccncc1,-1,6%,1%,45µM*,-20%,-6%
COc1ccc(N2CCN(C(=O)NC3CCCCC3)CC2)cc1,-2,u,-3%,8%,-7%,-9%
CCOc1ccc2c(c1)C(C)=CC(C)(C)N2,-1,8.9µM*!,-5%,u,45µM*!,-2%
O=[N+]([O-])c1cc([N+](=O)[O-])c2nonc2c1Nc1ccccc1O,-1,u,-2%,u,-10%,-3%
N#CC1=C(N)SC2(CCCCC2)SC1c1ccccc1 (configuration not stated),-2,7.9µM*,-3%,10µM*,-29%,21µM*
CCC(Oc1ccc(F)cc1)C(=O)Nc1nc(-c2ccc(F)cc2)ns1 (configuration not stated),x,47%[59 µM],x,x,18%,x
Cc1c(C=NNc2ccccc2)[nH]c(=O)[nH]c1=O,2,x,x,x,-6%,-2%
CN(C)Cc1ccccc1-c1nc(NC2CCNCC2)c2ccccc2n1,x,10%[0.501 µM],x,15%,1%,x
O=C(Nc1ccc([N+](=O)[O-])cc1)Nc1nc(-c2ccc(Cl)s2)cs1,-1,16µM*,3%,u,-7%,-13%
O=C(COc1ccccc1[N+](=O)[O-])Nc1ccccc1N1CCCC1,-2,45µM*,-4%,20µM*,-11%,-11%
CCNC(=S)NNC(=O)CCn1c2ccccc2c2ccccc21,-4,33%,3%,26%,-6%,-24%
CCOC(=O)c1cnc2ccc(OC)cc2c1Nc1ccc(N2CCN(C)CC2)cc1,2,35µM*,1%,-8%,-4%,6.7µM*
Cc1ccccc1NC(=O)CCc1c(C)nc2c(c1C)c(=O)n(C)c(=O)n2C,x,0%[59 µM],x,x,-16%,x
CCOC(=O)CSC1=Nc2ccccc2C2=NC(CCC(=O)NCc3ccccc3)C(=O)N12 (configuration not stated),x,8%[59 µM],x,x,16%,x
CC(=O)NC(CC(=O)NCCc1ccccc1)c1ccccc1 (configuration not stated),0,6%,4%,10%,3%,-7%
COC(=O)/C=C1/S/C(=N/NC(=O)c2ccccc2OC)NC1=O,1,7.9µM*,-1%,-5%,-2%,1%
Cc1ccc(NC(=O)c2c(C)oc3ccc(O)c(CN4CCCCCC4)c23)c(C)c1,x,-30%[59 µM],x,x,10%,x
CC1=C(C(=O)Nc2ccc(C)cc2C)C(c2ccc(Cl)cc2)n2nc(C(=O)OC(C)C)nc2N1 (configuration not stated),-2,45µM*,3%,-2%,-19%,-7%
CCN(C(=O)COc1cc(=O)n(C)c2ccccc12)c1cccc(Cl)c1,-55*,14%,0%,10%,-11%,-17%
COc1ccc(NC(=O)CCCCC(=O)Nc2ccc(OC)cc2)cc1,-5,u,-1%,15%,9%,-10%
SMILES,CCT modulator,G9a inh,Mm-Cpn inhibitor,Sfp PPTase inh,VDR inhibitor,PLK1 PBD block
O=c1c(N=Nc2ccc(O)cc2)c(-c2ccccc2)[nH]n1-c1ccc([N+](=O)[O-])cc1,-3,7.1µM*,1%,11%,-15%,-16%
COc1ccc(-c2oc(NC(=O)CCl)c(C#N)c2-c2ccc(OC)cc2)cc1,3,50µM*,-4%,-2%,-19%,-23%
CCC(=O)C1=C(c2cccc([N+](=O)[O-])c2)N(C(=O)CC)n2c(nnc2-c2ccccc2)S1,x,11%[59 µM],x,x,4%,x
CC1CCCC(NC(=O)CCC(=O)N2CCOc3ccccc32)C1C (configuration not stated),1,23%[0.501 µM],0%,6%,u,15µM*
CCC(C(=O)Nc1ccc(C(=O)OC)cc1)n1c(=O)c(-c2ccccc2NC(C)=O)nc2ccccc21 (configuration not stated),x,u,x,x,-4%,x
c1ccc(SCCOCCn2cncn2)cc1,-2,13µM*,3%,-19%,1%,-5%
O=C(CN1CCN(C(=O)c2c(F)cccc2F)CC1)Nc1ccccc1C(F)(F)F,0,19%,5%,1%,-7%,-1%
O=C(Nc1ccccc1C(=O)O)c1ncn[nH]1,0,10µM*,-1%,45µM*,0%,-5%
CCc1nn(CC(=O)Nc2ccc(N(CC)CC)cc2C)c(=O)c2cc3sccc3n12,x,u,x,x,-6%,x
O=C(C[n+]1ccc(C(=O)N/N=C/c2ccc(Br)cc2)cc1)c1ccccc1,-1,7.9µM*,0%,-24%,-3%,-9%
COC(=O)COc1cc(OCC(=O)OC)c2c(C)c(Cl)c(=O)oc2c1,1,10µM*,-2%,4%,5%,1%
CCN1CCN(c2ccc(S(=O)(=O)N3CCOCC3)cc2NC(=O)c2sccc2C)CC1,-3,13µM*,-3%,x,-9%,-14%
CCN1CCN(c2cc(C)c3cc(NC(=O)c4cccc(Cl)c4)ccc3n2)CC1,x,-35%[59 µM],x,x,-2%,x
CC(=O)Nc1ncc(N=Nc2cccc(C(F)(F)F)c2)s1,-14,45µM*,0%,17%,-11%,-24%
COc1ccc(S(=O)(=O)NCCc2sc3nc(-c4ccc(C)cc4)nn3c2C)cc1F,x,2%[59 µM],x,x,-2%,x
Cc1ccc(/C=N/n2c(C)n[nH]c2=S)o1,-2,u,-4%,-12%,-15%,-4%
CCOc1ccc(CN2CCNC(=O)C2CC(=O)N(C)C2CCCCC2)cc1 (configuration not stated),1,18%[59 µM],-3%,16%,-11%,-13%
O=C(NNC(=S)Nc1ccccc1)Nc1ccccc1,-2,x,-3%,7.1µM*,-25%,u
Cc1ccc(S(=O)(=O)CCc2nnc(NC(=O)CCl)s2)cc1C,-3,79µM*,u,1%,3%,-30%
Cc1nc(N2CCN(C(=O)c3ccco3)CC2)c2c3c(sc2n1)CCCC3,-4,u,-1%,5%,-5%,-12%
COc1cc(/C=C2\SC(=O)N(c3ccc(Cl)cc3)C2=O)cc([N+](=O)[O-])c1O,-3,7.9µM*,3%,-11%,-4%,u
CCOc1ccc(N2C(=O)C3CCCN3C2=S)cc1 (configuration not stated),-2,-9%[12.7 µM],-3%,x,-11%,21µM*
COc1ccccc1-n1cnnc1SCC(=O)Nc1ncc(Cl)cc1Cl,1,-10%[59 µM],0%,9%,-18%,30µM*
COc1ccc(NC(=O)CSc2ccc3nc(-c4ccccc4)cn3n2)c(OC)c1,x,u,x,x,15%,x
